The values below come from PubChem BioAssay AID602449 (Sanford-Burnham Center for Chemical Genomics, 2012).

Where “and” joins values, the source holds several entries; their conditions need not be identical. Equal values may be shown once. The campaign covered roughly 360,000 compounds. About 5,000 (1.4%) were called active.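 Rule for the calls: active = inhibition of 50% or more, scaled per plate between neutral and stimulator controls; inactive = the rest.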 The list comes from a sample in which actives are over-represented; it also holds similar structures and randomly drawn compounds. The source holds several records for some structures; these can differ, active in one and inactive in another.

A short description of this assay: blockers of Ca2+-induced mitochondrial swelling – biochemical, isolated mouse mitochondria, absorbance, primary screen (AID 602449).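 Note: 0% = DMSO wells given calcium and 100% = 1 mM EGTA wells.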 As to conditions: 30 min, at 10 µM, stronger effect = higher value.
As to `COc1cc(OC)c(C(=O)NNC(=O)c2ccccc2-n2cccc2)cc1OC`, the inhibition (usually the change of the read-out against control, counted positive when it falls) is -0.2% (inactive). As for `O=C(Cc1ccc(-n2c(=O)[nH]c3ccccc3c2=O)cc1)N1CCN(c2cccc(Cl)c2)CC1`, the inhibition is 53% (active). The result for `O=C(NNc1c2ccccc2nc2ccccc12)c1cc2ccccc2cc1O` reads 104% (active); that for `COc1ccccc1CNC(=O)CCCNS(=O)(=O)c1cccc2nsnc12`, -0.6% (inactive); that for `CCC1=C(OC(=O)N(CC)CC)N2C(=O)OC(=NCCc3c[nH]c4ccccc34)[C@]2(C)[C@H]2C1=CC[C@H]1C(=O)N(CC)C(=O)[C@H]12`, 0% (inactive). Consider `Cc1c(S(=O)(=O)NC(C)c2ccccc2)c(=O)n(C)c(=O)n1C` (stereo not drawn), for which the inhibition was 1.4% (inactive). The result for `Cc1ccc(C(=O)Nc2ccn(C)n2)cc1` reads 1.3% (inactive); that for `CCOC(=O)C1CCN(C(=O)Cc2c(C(=O)O)[nH]c3ccccc23)CC1`, 0.3% (inactive). With `O=C(Cn1cnc2ccccc2c1=O)NCC1COc2ccccc2O1` (stereo not drawn), the inhibition was -0.6% (inactive). For the compound `Cc1cc(C)c2c(=O)[nH]c(SCC(=O)Nc3ccc(Br)cc3)nc2n1`, the inhibition was 4.4% (inactive). For the compound `COc1cc(OC)cc(-c2c(-c3cccs3)c3cc(-c4ccc(OC)nc4)ccc3n2C)c1`, the inhibition was -0.4% (inactive).

On to `COc1ccc(NS(=O)(=O)c2cc(NC(=O)COc3ccccc3F)ccc2OC)cc1`, for which the inhibition is 0.8% (inactive).

Take `CCCCCc1c(-c2cccc(Br)c2)ncn1CCc1ccccc1OC`: the inhibition is 1.3% (inactive). The result for `CC(C(=O)Nc1ccc(O)c(C(=O)O)c1)N1C(=O)/C(=C/c2cccs2)SC1=S` (stereo not drawn) reads -1.2% (inactive); that for `COc1ccc(Cn2c(=O)sc3ccccc32)cc1OC`, 72.6% (active); that for `CCOC(=O)Nc1ccc2c(c1)N(C(=O)CCCl)c1ccccc1[S@]2=O`, -1.2% (inactive). As to `Nc1[nH]c(C(=O)c2ccccc2)c(-c2ccc(Br)cc2)c1C(=O)NC1CC1`, the inhibition was 0.8% (inactive). Turning to `O=c1c(-c2ccc3c(c2)OCCO3)c(C(F)(F)F)oc2cc(O)cc(O)c12`, the inhibition is 89.4% (active). For the compound `CCCCCCNCCn1cnc2c(N)ncnc21`, the inhibition is -0.8% (inactive). `CC(NC(=S)Nc1ccccc1)C(c1cccs1)N1CCOCC1` (stereo not drawn): the inhibition was 0.1% (inactive). For `O=C(NNC(=O)c1ccc(-c2ccccc2)cc1)Nc1ccccc1`, the inhibition is 2.8% (inactive). Take `COc1cc(NC(=O)c2cncc(-c3ccc(C#N)cc3)c2)cc(C(=O)Nc2cccc(C(F)(F)F)c2)c1`: the inhibition is 93.8% (active) and 48.4% (inactive).

Turning to `CC(C)C[C@H]1CN([C@@H](CC(C)C)CN2CCC[C@@H]2CN2C(=O)C(=O)NC[C@@H]2Cc2ccccc2)C(=O)C(=O)N1CCc1ccccc1`, the inhibition is 1.7% (inactive). The result for `CNC(=O)c1ccsc1NC(=O)c1ccc(S(=O)(=O)N2CCc3ccccc32)cc1` reads 0.6% (inactive). With `O=C(CSc1nc(-c2ccccc2)cs1)Nc1cccc([N+](=O)[O-])c1`, the inhibition was 93% (active). As to `C/C(=N/NC(=S)Nc1ccccc1)c1ccc2c(c1)OCO2`, the inhibition is -0.4% (inactive). As for `Cc1ccc(S(=O)(=O)Nc2ccc3ncccc3c2)cc1`, the inhibition is 85% (active). The result for `CCC(C)(C)NC(=O)CN(C(=O)CCC(=O)Nc1nccs1)c1ccc2c(c1)OCO2` reads 0.4% (inactive); that for `CN1CCN(CCNC(=O)Nc2ccccc2[N+](=O)[O-])CC1`, -0.3% (inactive); that for `Cc1cc(C)cc(OCC(=O)Nc2ccc(S(=O)(=O)Nc3ccccn3)cc2)c1`, 3.7% (inactive). For the compound `COc1ccc(NC(=O)COC(=O)c2ccc(NS(=O)(=O)/C=C/c3ccccc3)cc2)cc1`, the inhibition is -9% (inactive). In the case of `O=C(Nc1ccc(OC(F)(F)F)cc1)c1ccc2c(c1)no[n+]2[O-]`, the inhibition is 82.5% (active). The result for `Cc1cccc(NC(=S)NCc2ccc3[nH]c4c(c3c2)CCCC4)c1` reads 1% (inactive); that for `COc1ccc(C)cc1S(=O)(=O)N(CC(=O)Nc1cccc([N+](=O)[O-])c1)c1ccc(C)cc1`, 0.7% (inactive); that for `COc1ccc(C(=O)COC(=O)c2c(C)noc2C)cc1Cl`, -2.4% (inactive). As to `O=C(C1Cc2ccccc2CN1C(=O)c1ccco1)N1CCN(c2ccccc2)CC1` (stereo not drawn), the inhibition is 0.7% (inactive). With `CN1CCC[C@@H]1CCO[C@](C)(c1ccccc1)c1ccc(Cl)cc1`, the inhibition is 78% (active).

Regarding `Cc1cccc(NC(=S)N(CCN(C)C)C(C)c2ccco2)c1` (stereo not drawn), the inhibition is -2.1% (inactive).

As for `O=C(Nc1nsc(-c2ccccc2)n1)c1ccncc1`, the inhibition was 0.9% (inactive). On to `CCCCC(=O)N(C)c1c(CC)nc2c(OCc3ccc(Cl)cc3Cl)cccn12`, for which the inhibition is -1.5% (inactive).

`Cc1ccc(CC(=O)Nc2ccc(S(=O)(=O)N3CCOCC3)cc2)cc1C`: the inhibition is 1% (inactive). On to `CCC(c1nnc(SCC(=O)NNC(=O)c2ccccc2)n1Cc1ccccc1)N(C)C` (stereo not drawn), for which the inhibition is 1.2% (inactive). As to `O=C(N/N=C/c1ccc(O)c(O)c1)C1c2ccccc2Oc2ccccc21`, the inhibition is 104% (active). Take `COc1ccc(C(N)c2csc(NC(=O)Nc3cccc(C(F)(F)F)c3)n2)cc1` (stereo not drawn): the inhibition was 0.9% (inactive).

With `COc1ccc(C(C)NC(=O)C2CCCC2)cc1` (stereo not drawn), the inhibition was 0.1% (inactive). The result for `CCNC(=O)c1sccc1-n1cccc1` reads -0.7% (inactive); that for `Cc1nc(SCC(=O)c2ccccc2)c([N+](=O)[O-])[nH]1`, 3.9% (inactive); that for `O=S(=O)(Nc1ccc(Oc2ncccn2)c(Cl)c1)c1ccc(F)cc1`, -1.6% (inactive). Take `Cc1ccc(C(=O)N2CCN(C3CCCCC3)CC2)s1`: the inhibition is -0.6% (inactive). Turning to `O=C(O)Cc1ccc(NC(=O)Nc2cccc3ccccc23)cc1`, the inhibition was 0.9% (inactive). The result for `c1ccc(CSCCc2ccncc2)cc1` reads 4% (inactive).

With `O=C(COC(=O)c1ccc(NS(=O)(=O)c2cccs2)cc1O)Nc1ccc(F)cc1`, the inhibition is 4.7% (inactive).

On to `COc1ccccc1N1CCN(Cc2ccc(OC)c3ccccc23)CC1`, for which the inhibition was 1.3% (inactive). As to `S=C(NCc1ccc(Cl)cc1)NC12CC3CC(CC(C3)C1)C2`, the inhibition was 96.8% (active). In the case of `COc1ccc(S(=O)(=O)N2CCOCC2)cc1NC(=O)CSc1cc(C)ccc1C`, the inhibition is -0.5% (inactive). `O=C(Nc1ccccc1)c1ccc2nsnc2c1`: the inhibition is -1.8% (inactive). As to `COc1ccc(CCNC(=O)c2ccccc2-c2ccccc2C(=O)O)cc1OC`, the inhibition was -0.5% (inactive).

Regarding `O=C(Nc1ccc(Cl)c(Cl)c1)N1CC=C(c2ccccc2)CC1`, the inhibition was 12.4% (inactive). Consider `CSCCC(NC(=O)c1ccc(=O)n(C)n1)c1nc2ccccc2[nH]1` (stereo not drawn), for which the inhibition was -0.7% (inactive). Consider `COc1ccc(C(=O)C2CCCN(C(=O)c3cc(C)on3)C2)cc1F` (stereo not drawn), for which the inhibition is -1.4% (inactive). As to `O=C(Nc1nc2ccc([N+](=O)[O-])cc2s1)c1ccc(S(=O)(=O)N2CCCc3ccccc32)cc1`, the inhibition is 78.1% (active). The result for `O=C(Nc1cccc(S(=O)(=O)Nc2ccc(Cl)cc2)c1)c1ccc2c(c1)OCCO2` reads 77.8% (active); that for `CC(=O)OC(COc1ccc(F)cc1)Cn1cnc2ccccc21` (stereo not drawn), 0.4% (inactive).
